# Results reported in paper PMC7862700, “An all-to-all approach to the identification of sequence-specific readers for epigenetic DNA modifications on cytosine”.
# How the values were obtained:
# Assay in all cases: DAPPL (digital affinity profiling via proximity ligation, sequencing); 10 mM Tris-HCl pH 7.5, 50 mM NaCl, 1 mM DTT, 4% glycerol, room temperature, 30 min; GST-TFs on glutathione beads, 16-mer random dsDNA library, 0.1% formaldehyde crosslink after washing; high values mean tight binding
# FEV = target: T1, FEV (Homo sapiens, UniProt Q99581 1-238); conditions: protein: recombinant; tags: N-terminal GST; dsDNA, one strand shown
# T1 sequence: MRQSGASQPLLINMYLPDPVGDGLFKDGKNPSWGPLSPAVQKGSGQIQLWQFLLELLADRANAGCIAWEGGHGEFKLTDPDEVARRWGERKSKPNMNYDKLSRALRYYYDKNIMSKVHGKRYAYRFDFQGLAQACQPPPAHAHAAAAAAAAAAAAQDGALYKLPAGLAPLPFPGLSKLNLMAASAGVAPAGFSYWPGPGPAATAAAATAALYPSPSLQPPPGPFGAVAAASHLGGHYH
# How it was run: (§1)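 A tag-only sample was pooled with DNA-barcoded human transcription factors that had been expressed in yeast as GST fusions and captured on glutathione beads. The pools were incubated for 30 min at room temperature with 200 nmole of a random double-stranded 16-mer DNA library in Tris/NaCl/DTT/glycerol buffer, then washed, crosslinked with 0.1% formaldehyde, proximity-ligated (BsaI/T4 ligase, 1 h, 37 °C), PCR-amplified and sequenced on an Illumina NextSeq500. Binding signal is each hexamer's read frequency for a factor divided by its frequency for the tag-only sample.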
# ETV5 = ETV5 (Homo sapiens, UniProt P41161 1-510); conditions: protein: recombinant; tags: N-terminal GST; dsDNA, one strand shown
# ETV5, sequence (P41161 whole entry): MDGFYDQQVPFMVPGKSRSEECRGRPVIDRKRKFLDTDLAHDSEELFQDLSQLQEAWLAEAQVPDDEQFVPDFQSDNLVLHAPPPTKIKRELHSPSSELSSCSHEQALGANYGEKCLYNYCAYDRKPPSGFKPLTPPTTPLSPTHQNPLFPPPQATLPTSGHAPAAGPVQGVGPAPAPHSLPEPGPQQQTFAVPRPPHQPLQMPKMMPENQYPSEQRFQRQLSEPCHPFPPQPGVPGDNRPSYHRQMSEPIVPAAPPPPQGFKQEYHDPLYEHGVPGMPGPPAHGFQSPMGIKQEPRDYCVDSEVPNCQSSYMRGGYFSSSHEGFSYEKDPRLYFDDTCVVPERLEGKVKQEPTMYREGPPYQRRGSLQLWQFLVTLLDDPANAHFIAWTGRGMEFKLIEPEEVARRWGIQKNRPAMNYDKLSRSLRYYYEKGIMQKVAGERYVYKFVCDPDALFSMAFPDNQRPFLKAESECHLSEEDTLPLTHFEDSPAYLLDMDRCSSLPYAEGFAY
# How it was run: as §1
# HSF1 = HSF1 (Homo sapiens, UniProt Q00613 1-529); conditions: protein: recombinant; tags: N-terminal GST; chain copies: 3; dsDNA, one strand shown
# HSF1, sequence (Q00613 whole entry): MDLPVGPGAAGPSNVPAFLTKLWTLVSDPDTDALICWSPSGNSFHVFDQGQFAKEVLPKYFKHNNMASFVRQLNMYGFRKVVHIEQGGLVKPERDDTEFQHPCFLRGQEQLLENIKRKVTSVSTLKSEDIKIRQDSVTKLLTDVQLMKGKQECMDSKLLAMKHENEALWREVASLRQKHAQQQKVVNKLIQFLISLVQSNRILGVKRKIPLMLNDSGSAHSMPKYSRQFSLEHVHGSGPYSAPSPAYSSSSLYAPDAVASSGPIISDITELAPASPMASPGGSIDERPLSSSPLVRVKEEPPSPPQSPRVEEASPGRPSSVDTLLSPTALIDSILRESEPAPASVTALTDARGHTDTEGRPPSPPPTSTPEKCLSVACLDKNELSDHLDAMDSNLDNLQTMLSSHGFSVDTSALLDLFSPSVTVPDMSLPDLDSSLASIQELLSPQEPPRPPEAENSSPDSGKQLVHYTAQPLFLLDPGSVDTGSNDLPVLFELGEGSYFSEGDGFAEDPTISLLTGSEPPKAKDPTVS
# How it was run: as §1
# SPIC = target: T2, SPIC (Homo sapiens, UniProt Q8N5J4 1-248); conditions: protein: recombinant; tags: N-terminal GST; dsDNA, one strand shown
# T2 sequence: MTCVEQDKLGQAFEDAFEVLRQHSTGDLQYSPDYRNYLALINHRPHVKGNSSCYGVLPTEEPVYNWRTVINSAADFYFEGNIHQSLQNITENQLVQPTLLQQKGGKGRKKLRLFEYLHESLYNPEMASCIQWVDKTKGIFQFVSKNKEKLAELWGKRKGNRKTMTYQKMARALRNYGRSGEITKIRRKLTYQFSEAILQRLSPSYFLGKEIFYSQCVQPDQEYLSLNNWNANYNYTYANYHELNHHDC
# How it was run: as §1
# ELF4 = ELF4 (Homo sapiens, UniProt Q99607 1-663); conditions: protein: recombinant; tags: N-terminal GST; dsDNA, one strand shown
# ELF4, sequence (Q99607 whole entry): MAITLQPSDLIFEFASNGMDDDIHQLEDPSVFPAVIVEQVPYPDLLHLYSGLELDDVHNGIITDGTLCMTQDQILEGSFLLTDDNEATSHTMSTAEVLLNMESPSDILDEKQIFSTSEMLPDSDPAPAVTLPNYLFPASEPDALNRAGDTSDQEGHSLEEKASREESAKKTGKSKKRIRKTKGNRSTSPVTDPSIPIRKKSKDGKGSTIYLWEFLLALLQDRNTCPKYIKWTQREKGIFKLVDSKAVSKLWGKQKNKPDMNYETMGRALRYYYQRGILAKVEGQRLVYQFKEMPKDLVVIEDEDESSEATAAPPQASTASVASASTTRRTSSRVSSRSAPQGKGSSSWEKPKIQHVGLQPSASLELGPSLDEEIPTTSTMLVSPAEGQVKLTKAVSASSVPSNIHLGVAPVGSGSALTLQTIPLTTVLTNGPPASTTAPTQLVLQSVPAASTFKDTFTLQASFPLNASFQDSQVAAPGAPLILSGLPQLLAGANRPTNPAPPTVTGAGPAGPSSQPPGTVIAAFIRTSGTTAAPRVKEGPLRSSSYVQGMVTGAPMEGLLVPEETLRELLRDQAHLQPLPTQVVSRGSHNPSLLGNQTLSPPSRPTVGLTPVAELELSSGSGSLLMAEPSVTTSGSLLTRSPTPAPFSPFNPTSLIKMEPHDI
# How it was run: as §1
# ELK4 = target: T3, ELK4 (Homo sapiens, UniProt P28324-2 1-405); conditions: protein: recombinant; tags: N-terminal GST; dsDNA, one strand shown
# T3 sequence: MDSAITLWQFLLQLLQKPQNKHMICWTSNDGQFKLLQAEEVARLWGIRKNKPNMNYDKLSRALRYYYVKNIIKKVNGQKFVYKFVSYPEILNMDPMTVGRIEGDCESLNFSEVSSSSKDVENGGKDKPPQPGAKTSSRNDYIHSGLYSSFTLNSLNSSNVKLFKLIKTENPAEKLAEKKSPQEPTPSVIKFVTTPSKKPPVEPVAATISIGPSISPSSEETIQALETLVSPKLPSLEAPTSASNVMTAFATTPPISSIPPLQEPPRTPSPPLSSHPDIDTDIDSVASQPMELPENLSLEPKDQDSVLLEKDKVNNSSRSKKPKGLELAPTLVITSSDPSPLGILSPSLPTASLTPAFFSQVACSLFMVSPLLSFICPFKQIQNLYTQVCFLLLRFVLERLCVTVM
# How it was run: as §1
# ETV2 = target: T4, ETV2 (Homo sapiens, UniProt O00321 1-342); conditions: protein: recombinant; tags: N-terminal GST; dsDNA, one strand shown
# T4 sequence: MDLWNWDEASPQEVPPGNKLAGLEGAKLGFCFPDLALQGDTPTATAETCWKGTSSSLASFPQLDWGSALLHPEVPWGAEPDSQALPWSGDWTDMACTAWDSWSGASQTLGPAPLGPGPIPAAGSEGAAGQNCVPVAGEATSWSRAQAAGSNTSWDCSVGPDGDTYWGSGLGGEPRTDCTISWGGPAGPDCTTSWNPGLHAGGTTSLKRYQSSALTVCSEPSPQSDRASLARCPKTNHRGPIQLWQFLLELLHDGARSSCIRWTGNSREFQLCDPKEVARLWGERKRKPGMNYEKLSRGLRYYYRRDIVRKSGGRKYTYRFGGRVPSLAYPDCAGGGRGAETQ
# How it was run: as §1
# ELF3 = target: T5, ELF3 (Homo sapiens, UniProt P78545 1-371); conditions: protein: recombinant; tags: N-terminal GST; dsDNA, one strand shown
# T5 sequence: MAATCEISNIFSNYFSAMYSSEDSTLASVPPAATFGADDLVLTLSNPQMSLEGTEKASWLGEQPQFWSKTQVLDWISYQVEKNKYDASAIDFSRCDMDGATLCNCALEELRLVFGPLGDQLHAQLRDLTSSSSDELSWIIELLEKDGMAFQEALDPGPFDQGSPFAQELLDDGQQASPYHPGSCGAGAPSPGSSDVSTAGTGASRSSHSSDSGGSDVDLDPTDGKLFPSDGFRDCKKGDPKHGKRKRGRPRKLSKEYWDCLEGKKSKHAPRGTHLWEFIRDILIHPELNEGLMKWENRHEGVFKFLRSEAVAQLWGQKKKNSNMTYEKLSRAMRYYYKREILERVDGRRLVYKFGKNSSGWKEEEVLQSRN
# How it was run: as §1
# CRX = CRX (Homo sapiens, UniProt O43186 1-299); conditions: protein: recombinant; tags: N-terminal GST; dsDNA, one strand shown
# CRX, sequence (O43186 whole entry): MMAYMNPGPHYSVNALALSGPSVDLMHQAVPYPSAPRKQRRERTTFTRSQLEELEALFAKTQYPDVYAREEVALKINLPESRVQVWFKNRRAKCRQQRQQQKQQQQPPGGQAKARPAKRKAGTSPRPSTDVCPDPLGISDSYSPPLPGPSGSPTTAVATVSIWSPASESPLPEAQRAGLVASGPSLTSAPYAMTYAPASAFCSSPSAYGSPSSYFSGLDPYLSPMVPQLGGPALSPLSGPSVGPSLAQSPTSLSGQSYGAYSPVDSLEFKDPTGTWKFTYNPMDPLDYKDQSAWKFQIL
# How it was run: as §1
# ETV1 = ETV1 (Homo sapiens, UniProt P50549 1-477); conditions: protein: recombinant; tags: N-terminal GST; dsDNA, one strand shown
# ETV1, sequence (P50549 whole entry): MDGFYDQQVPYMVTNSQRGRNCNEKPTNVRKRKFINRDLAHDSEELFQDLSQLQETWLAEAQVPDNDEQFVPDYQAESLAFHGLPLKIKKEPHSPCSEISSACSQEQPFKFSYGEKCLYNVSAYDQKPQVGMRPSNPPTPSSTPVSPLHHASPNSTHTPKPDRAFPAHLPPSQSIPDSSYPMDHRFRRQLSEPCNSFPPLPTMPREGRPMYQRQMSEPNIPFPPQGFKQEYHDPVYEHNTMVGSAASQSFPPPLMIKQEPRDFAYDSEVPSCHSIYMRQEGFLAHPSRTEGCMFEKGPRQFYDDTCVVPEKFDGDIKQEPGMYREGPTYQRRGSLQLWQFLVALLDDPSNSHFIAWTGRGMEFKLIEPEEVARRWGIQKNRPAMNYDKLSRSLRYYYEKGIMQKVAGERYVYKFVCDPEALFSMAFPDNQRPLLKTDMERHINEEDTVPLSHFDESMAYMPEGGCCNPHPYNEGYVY
# How it was run: as §1
sequence,measurement,setting,value
AACCTT,binding signal,FEV,"1.24 fold enrichment (6-mer frequency, TF over GST control)"
same,binding signal,ETV5,"1.3 fold enrichment (6-mer frequency, TF over GST control)"
same,binding signal,HSF1,"1.66 fold enrichment (6-mer frequency, TF over GST control)"
same,binding signal,SPIC,"1.17 fold enrichment (6-mer frequency, TF over GST control)"
same,binding signal,ELF4,"1.27 fold enrichment (6-mer frequency, TF over GST control)"
same,binding signal,ELK4,"1.36 fold enrichment (6-mer frequency, TF over GST control)"
same,binding signal,ETV2,"1.13 fold enrichment (6-mer frequency, TF over GST control)"
same,binding signal,ELF3,"1.23 fold enrichment (6-mer frequency, TF over GST control)"
same,binding signal,CRX,"1.39 fold enrichment (6-mer frequency, TF over GST control)"
same,binding signal,ETV1,"1.29 fold enrichment (6-mer frequency, TF over GST control)"
